# Source: PubChem
# HPGD inh: qHTS Assay for Inhibitors of HPGD (15-Hydroxyprostaglandin Dehydrogenase) | Potency, µM, for inactives: top-dose activity change, negative = inhibition, actives largely listed as inhibitors | 15-hydroxyprostaglandin dehydrogenase [NAD(+)] (Homo sapiens), P15428 | actives 4.3% (n = 150,000) | purified HPGD, NADH fluorescence kinetic, PGE2 substrate | AID 894, 2007; further: potency means the concentration at half of the fitted maximal effect
# Target sequence (P15428 whole entry, looked up): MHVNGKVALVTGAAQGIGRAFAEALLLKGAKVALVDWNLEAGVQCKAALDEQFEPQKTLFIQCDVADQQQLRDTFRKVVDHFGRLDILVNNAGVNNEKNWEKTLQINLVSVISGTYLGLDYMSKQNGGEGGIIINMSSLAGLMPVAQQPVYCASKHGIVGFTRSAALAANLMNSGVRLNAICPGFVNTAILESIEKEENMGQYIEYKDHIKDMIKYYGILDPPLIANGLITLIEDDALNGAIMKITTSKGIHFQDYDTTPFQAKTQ
#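 NADH formation kinetics: reaction with 30 uM PGE2 and 1 mM NAD+ (final), 20 nM enzyme, Tris-HCl pH 8 with Tween 20, after 15 min compound preincubation at room temperature. Fluorescence change, last versus first of five reads.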
# IMPase inh: qHTS Assay for Identifying the Cell-Membrane Permeable IMPase Inhibitors. CHO-M1 cells, IP1 accumulation, HTRF TR-FRET ratio. Inositol monophosphatase 1 (Rattus norvegicus), P97697. inhibition (IP1 accumulation), % at 46.1 µM. AID 901, 2007. 120,000 tested, under 10 active; active means well fitted curve in the direction sought with a large enough effect in the signal ratio, not every such curve was filed as active; inconclusive means small, poorly fitted or top-dose-only effect, or a change in a side signal; inactive means no such curve, though single readings can be large or run the other way; the % refers to the signal ratio;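 further: cells stimulated with carbachol in lithium chloride buffer; plate controls were DMSO basal wells for no effect and reference inhibitor wells for full effect; higher means more IMPase inhibition seen as more IP1 and lower FRET ratio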
# Target sequence (P97697 whole entry, looked up): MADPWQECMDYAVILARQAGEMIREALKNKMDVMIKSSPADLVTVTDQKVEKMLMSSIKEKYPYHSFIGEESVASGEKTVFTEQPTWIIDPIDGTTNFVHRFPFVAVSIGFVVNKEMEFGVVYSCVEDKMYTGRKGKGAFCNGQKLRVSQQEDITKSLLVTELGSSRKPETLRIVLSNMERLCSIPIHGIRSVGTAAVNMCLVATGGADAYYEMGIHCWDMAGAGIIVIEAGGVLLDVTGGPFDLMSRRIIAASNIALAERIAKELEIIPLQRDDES
#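 Elevated IP1 in lysates lowers TR-FRET signal (665/620 ratio and 620 channel reported). Cells were CHO-M1, given carbachol (50 uM as added) plus 50mM LiCl, pH 7.4, 30 min, 37C; compounds titrated up to 46 uM; AC50 by Hill equation.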
# IMPase Li cell: qHTS Assay for Identifying the Cell-Membrane Permeable IMPase Inhibitors: Potentiation with Lithium; CHO-M1 cells, IP1 TR-FRET (IP-One), carbachol + lithium; Potency, µM (doses to about 59.4 µM), for inactives: top-dose activity, negative = IMPase inhibition, hits mostly inhibitors; actives 0.35% (n = 210,000); AID 1457, 2008; active means well fitted curve in the direction sought with a large enough effect; inconclusive means small, poorly fitted or top-dose-only effect, or another doubt; inactive means no such curve, though single readings can be large; an effect the other way counts as inactive or inconclusive;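 further: IP1 builds up when IMPase is blocked and the TR-FRET signal falls; potency means the concentration at half of the fitted maximal effect; plate controls were basal vehicle for no effect and high inhibitor control for full effect; nearly all actives have a fitted effect of over 50% in size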
#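 CHO-M1, 2000 cells/well, 16–30 h culture; cpd + low Li+, 30 min 37C; lysis with d2-IP1/Eu-anti-IP1 Ab, 10 min RT; TR-FRET 665/620 ratio and 620 channel; AC50 via Hill.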
# ALDH1A1 block: qHTS Assay for Inhibitors of Aldehyde Dehydrogenase 1 (ALDH1A1) | Purified ALDH1A1, NADH fluorescence, propionaldehyde substrate | actives 7.3% (n = 220,000) | AID 1030, 2008 | Aldehyde dehydrogenase 1A1 (Homo sapiens), P00352 | Potency, µM (series often up to 75.3 µM), inactives show at the highest dose activity, negative = inhibition, most hits filed as inhibitors;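 further: potency means the concentration at half of the fitted maximal effect; plate controls were no enzyme wells and a reference inhibitor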
# NPSR antag: qHTS Assay for Antagonists of the Neuropeptide S Receptor: cAMP Signal Transduction. Q6W5P4. CHO-NPSR cells, cAMP TR-FRET, antagonist mode. Potency, µM (doses to about 38.3 µM), without a hit: top-dose activity change, negative = inhibition, hits mostly inhibitors. actives 1% (n = 220,000). AID 1461, 2008; active means well fitted curve in the direction sought with a large enough effect; inconclusive means small, poorly fitted or top-dose-only effect, or another doubt; inactive means no such curve, though single readings can be large; an effect the other way counts as inactive or inconclusive; further: potency means the concentration at half of the fitted maximal effect; nearly all actives have a fitted effect of over 50% in size
# PNC inhibitor: High Content Assay for Compounds that inhibit the Assembly of the Perinucleolar Compartment; PC3M PTB-GFP, PNC prevalence imaging, 16 h; active compounds read low; activity change (PNC), negative = inhibition, % at 10 µM; actives 3.1% (n = 140,000); AID 2417, 2010;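 active means readout at or below -70, meaning at least 70% loss of cells showing the perinucleolar compartment, a nuclear body marking cancer cells; inconclusive means readout between -30 and a set limit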;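 further: plate controls were DMSO wells for no effect and camptothecin positive control wells for full effect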
#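 Compounds are pinned in duplicate onto adhered PC3M cells stably expressing GFP-tagged PTB and incubated 16 h at 37 C. Cells are then fixed, nuclei stained with Hoechst, and PNC-positive cells counted.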
# Starred values were filed as active, the others as inactive; u = inconclusive; x = not tested or not shown; [ ] = another dose, or the depositor's remark. Only some compounds are listed: those with a hit (about 11% of all), similar ones and a draw of the others. Unless noted, the call rests on the fitted dose curve; in most records, active means well fitted inhibition curve with a large enough effect (not every such curve was filed as active); inconclusive means small, poorly fitted or top-dose-only effect, or another doubt; inactive means no such curve, though single readings can be large or run the other way. Unless noted, on the % scale 0 is the no-effect control and ±100 the full control effect.
SMILES,HPGD inh,IMPase inh,IMPase Li cell,ALDH1A1 block,NPSR antag,PNC inhibitor
CCOC(C)=O,-7%,x,7%,u,x,x
Cc1n[nH]c(=S)n1/N=C/c1cccc(OCc2ccccc2)c1,x,x,9%,-9%,-40%,x
CS(=O)(=O)N(CC(=O)NCCSC1CCCCC1)c1ccc2c(c1)OCO2,-9%,11,22%[38.3 µM],u,-6%[46.1 µM],38
N#CCSc1nc2ccc(N3CCCCC3)cc2c(=O)n1Cc1ccccc1,u,-2,-7%[38.3 µM],u,-25%[46.1 µM],15
CCOc1cc(/C=N/NC(=O)Cn2nc([N+](=O)[O-])cc2C)cc(Br)c1OCc1ccccc1F,-19%,3,36%[38.3 µM],0%,-11%[46.1 µM],39
CCCCNC(=S)Nc1cccc2cnccc12,x,-4,x,u,-24%[46.1 µM],31
Cc1cc(C)c(C(=O)Nc2ccc(C)c(C)c2)c(CC(C)(C)C(=O)O)c1,x,x,x,4%,0%,x
CC(C)[C@H](Nc1nc(-c2ccccc2)nc2c1oc1ccccc12)C(=O)O,0%,0,-10%[38.3 µM],1.1µM*,-9%[46.1 µM],8
COc1ccc(OC)c(C2CC(c3c(-c4ccccc4)c4cc(Cl)ccc4[nH]c3=O)=NN2S(C)(=O)=O)c1 (stereo not drawn),-15%,-6,17%[38.3 µM],u,u,u
O=C(c1ccc2ccccc2c1)C1CCCN(S(=O)(=O)c2cccnc2)C1 (stereo not drawn),x,x,18%,25µM*,3%,x
COc1ccccc1N1C(=O)CC(Sc2ncccc2C(=O)O)C1=O (stereo not drawn),-8%,3,2%,5%,-8%[46.1 µM],-100*
CC(C)CCNC(=O)CN(CC1CCCO1)C(=O)CCC(=O)Nc1ccccn1 (stereo not drawn),-12%,5,11%[38.3 µM],6%,4%[46.1 µM],25
Cc1cccc(-n2c(=O)cc(N3CCN(c4ccc(F)cc4)CC3)[nH]c2=O)c1,-12%,-4,3%,-8%,-12%[46.1 µM],-11
S=c1[nH]nc(-c2cc(-c3ccco3)[nH]n2)n1-c1ccccc1Cl,32µM*,-10,-13%[38.3 µM],7.1µM*,-3%[46.1 µM],32
CCN1CCN(CC(=O)Nc2ccc(C)cc2C)C(=O)C1=O,-13%,-9,-8%[38.3 µM],-10%,10%[46.1 µM],-15
COc1ccc(Cn2nnnc2C(c2cccs2)N2CCN(c3ccc([N+](=O)[O-])cc3)CC2)cc1 (stereo not drawn),-18%,-6,4%,u,2%[46.1 µM],34
O=C(N/N=C/c1ccc(OC(=O)c2cccs2)cc1)c1ccc(F)cc1,-8%,-10,-2%[38.3 µM],-1%,-6%[46.1 µM],13
O=P(CO)(Cc1ccccc1)Cc1ccccc1,16µM*,5,-10%[38.3 µM],8%,7%[46.1 µM],u
CCCCNC(=O)C1CCCN1C(=O)NC1CCCCC1 (stereo not drawn),-9%,4,-4%,4%,u,-100*
Oc1ccc2cccnc2c1,-2%,-7,11%[38.3 µM],24%,-1%[46.1 µM],-30
COc1ccc(-n2nc(C(=O)NCc3ccco3)c3ccccc3c2=O)cc1,u,-7,u,u,-8%[46.1 µM],-84*
CCOc1cc(NC(=S)NCC2CCCO2)c(OCC)cc1NC(=O)c1ccccc1C (stereo not drawn),-3%,7,0%[38.3 µM],-3%,-19%[46.1 µM],44
C=C(C)C1CC=C(C)/C(=N\NC(=S)Nc2ccc(C)cc2)C1 (stereo not drawn),-21%,x,1%,u,-24%,4
Cc1noc(C)c1-c1nc(N2CCOCC2)c2ccccc2n1,25µM*,x,1%,u,x,x
COc1ccccc1-c1ccc(Nc2ccc(C(=O)N3CCOCC3)cc2)nn1,7.9µM*,0,5%,u,-11%[46.1 µM],164
SMILES,HPGD inh,IMPase inh,IMPase Li cell,ALDH1A1 block,NPSR antag,PNC inhibitor
O=c1oc2ccccc2nc1/C=C(O)/C=C\c1ccccc1,-15%,-3,0%[38.3 µM],13µM*,-19%[46.1 µM],-29
NS(=O)(=O)c1ccc(NC(=S)NC(=O)c2ccc3c(c2)OCO3)cc1,x,x,-10%,u,6%,x
CCOc1ccc(NC(=O)Nc2cc(C(C)C)ccc2C)cc1,x,x,x,x,-42%,x
CCOC(=O)C1(Cc2ccccc2)CCN(Cc2ccc(COC)o2)CC1,x,x,11%,3%,3%,x
Cc1cccc(CC2CC(=O)N(CCc3ccc4c(c3)OCO4)C2=O)c1 (stereo not drawn),x,x,8%,u,21%,x
Clc1ccc(C2=NN=C3COc4ccccc4N3C2)cc1,20µM*,x,4%,6%,-14%,47
C#CCOC(=O)CCCC(=O)NCCCCCCCC,x,x,u,5%,10%,x
O=C1NCN(c2ccccc2)C12CCN(CCCC(c1ccc(F)cc1)c1ccc(F)cc1)CC2,-14%,4[20.6 µM],20%,-3%,13µM*,x
CCOC(=O)C(=O)C1=C(N2CCOCC2)/C(=C\c2ccc(F)cc2)CC1,-12%,x,6%,13µM*,-4%,-4
CCCCCCCCCCCCOC1OC(CO)C(O)C(O)C1NC(C)=O (stereo not drawn),-4%,x,-12%,8%,1%,51
CCOC(=O)C(NC(C)=O)(Nc1ccc(S(=O)(=O)Nc2cc(C)nc(C)n2)cc1)C(F)(F)F (stereo not drawn),4%,u,-38%[38.3 µM],14µM*,6%[46.1 µM],u
CC1(C)C(c2ccccc2)=[N+]([O-])CN1O,-3%,-5,u,7.9µM*,-8%[46.1 µM],2
CC1=NN(c2ccc(Cl)cc2)C(=O)C1,x,x,19%,0.63µM*,7%,x
O=c1[nH][nH]c(=S)n1C1CCCCC1,x,x,x,1.3µM*,-9%,x
CCn1cc(C(=O)NCc2ccccc2OC)c(=O)c2cc(S(=O)(=O)N(C)C)ccc21,-20%,-4,32%[38.3 µM],3.2µM*,-20%[46.1 µM],20
Nn1c(Cc2cccc3ccccc23)nnc1SC1CCOC1=O (stereo not drawn),-7%,-11,14%[38.3 µM],-2%,4%[46.1 µM],u
COc1ccc(/C=C2\N=C3CCCCCN3C2=O)cc1OC,-17%,3,9%[38.3 µM],14µM*,-9%[46.1 µM],4
CC1CCCC2(C1)NC(=S)N(c1ccccc1)N2 (stereo not drawn),-6%,3,7%[38.3 µM],u,-14%[46.1 µM],u
COc1c(O)cc2oc(-c3ccc(O)cc3)cc(=O)c2c1O,x,x,x,x,10%,x
